Measurements from PubChem BioAssay (NCATS).
Records with an inconclusive call do not appear. A call without a number means that no potency is given here. Unmarked numbers belong to inactive results. Calls of active or inactive are those of the source. The call rests on the fitted dose curve; in most records, active means well fitted curve in the direction sought with a large enough effect; inconclusive means small, poorly fitted or top-dose-only effect, or another doubt; inactive means no such curve, though single readings can be large; an effect the other way counts as inactive or inconclusive.

Legend:
[1] = tested on: HaCat; test: Cytotoxic Profiling of Annotated Libraries Using Quantitative High-Throughput Screening (AID 1296008); conditions: Five cell lines viability, CellTiter-Glo ATP luminescence, 48-72 h; max response: active compounds read low; further: nearly all actives have a fitted effect of over 60% in size; further: potency means the concentration at half of the fitted maximal effect
Method in brief: (§1)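 Cells exposed to compounds for 48 or 72 hr at 37 degrees Celsius. Viability read as ATP-coupled luminescence with CellTiter-Glo after 10 min at room temperature.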

[2] = tested on: KB-3-1; test: as above; conditions: Five cell lines viability, CellTiter-Glo ATP luminescence, 48-72 h; max response: active compounds read low
Method in brief: as §1

[3] = tested on: NIH3T3; test: as above; conditions: Five cell lines viability, CellTiter-Glo ATP luminescence, 48-72 h; max response: active compounds read low
Method in brief: as §1

[4] = tested on: C33A; test: Primary qHTS to identify gynecologic anti-cancer compounds using libraries of approved drugs and bioactive compounds (AID 1345084); conditions: Gynecologic cancer cell panel viability, ATPlite luminescence, 48 h; series mostly up to 57.5 µM; further: nearly all actives have a fitted effect of over 55% in size; further: potency means the concentration at half of the fitted maximal effect
Method in brief: (§2)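 Cytotoxicity screen measuring ATP content by luciferase luminescence. Each compound is applied at five concentrations for 48 h at 37 C with 5% CO2.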

[5] = tested on: CASKI; test: as above; conditions: Gynecologic cancer cell panel viability, ATPlite luminescence, 48 h; series mostly up to 57.5 µM
Method in brief: as §2

[6] = tested on: Es-2; test: as above; conditions: Gynecologic cancer cell panel viability, ATPlite luminescence, 48 h; series mostly up to 57.5 µM
Method in brief: as §2

[7] = tested on: HeLa; test: as above; conditions: Gynecologic cancer cell panel viability, ATPlite luminescence, 48 h; series mostly up to 57.5 µM
Method in brief: as §2

[8] = tested on: Hek293T; test: as above; conditions: Gynecologic cancer cell panel viability, ATPlite luminescence, 48 h, control line for the selectivity index; series mostly up to 57.5 µM
Method in brief: as §2

[9] = tested on: JEG-3; test: as above; conditions: Gynecologic cancer cell panel viability, ATPlite luminescence, 48 h; series mostly up to 57.5 µM
Method in brief: as §2

[10] = tested on: OV90; test: as above; conditions: Gynecologic cancer cell panel viability, ATPlite luminescence, 48 h; series mostly up to 57.5 µM
Method in brief: as §2

[11] = tested on: CAOV3; test: as above; conditions: Gynecologic cancer cell panel viability, ATPlite luminescence, 48 h; series mostly up to 57.5 µM
Method in brief: as §2

[12] = tested on: NIH3T3; test: qHTS assay to identify novel small-molecules to repurpose for Merkel cell carcinoma treatment (AID 1296009); conditions: MCC and control cell lines, CellTiter-Glo viability, 72 h; series mostly up to 44.8 µM; further: nearly all actives have a fitted effect of over 60% in size
Method in brief: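 Cells were treated for 72 hr at 37 degree celsius with compounds in 8- or 11-point dose response. Viability was read by CellTiter-Glo luminescence, normalized to no-cell (cytotoxicity) and DMSO controls.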

Row | Compound | max response [1] | max response [2] | max response [3] | Potency [4] | Potency [5] | Potency [6] | Potency [7] | Potency [8] | Potency [9] | Potency [10] | outcome [2] | Potency [11] | Potency [1] | Potency [2] | outcome [3] | Potency [12] | Potency [3]
1 | COc1ccc(OC)c(-c2ccc(NC(=O)c3ccncc3F)cc2)c1 | -19.1% | -12.6% | 0.707% | inactive | inactive | inactive | inactive | inactive | inactive | inactive | – | – | – | – | – | – | –
2 | C=C1C(=O)OC2CC3(C)C(O)C(=O)C=C(C)C3CC12 (stereo unspecified) | 0.297% | – | -22.8% | inactive | inactive | inactive | inactive | inactive | inactive | inactive | inactive | inactive | – | – | – | – | –
3 | COC1CCN(C(=O)c2cc(Cc3n[nH]c(=O)c4ccccc34)ccc2F)CC1 | 1.07% | -17.5% | -21.2% | inactive | inactive | inactive | inactive | inactive | inactive | inactive | – | inactive | – | – | – | – | –
4 | CC(=O)OC1C(O)CC2(C)C(CCC3(C)C2CC=C2C4C5(CCC(CO[C@@H]6O[C@H](CO)[C@@H](O)[C@H](O)[C@H]6O)(OC5=O)C4(C)O)C(O)CC23C)C1(C)C (stereo partly specified) | -8.16% | – | 2.97% | inactive | inactive | inactive | inactive | inactive | inactive | inactive | inactive | inactive | – | – | – | – | –
5 | C=C1C(=O)O[C@@H]2[C@H]1CCC(C)=C(CCC(=O)O)[C@@]2(C)O | 2.79% | – | -62.1% | inactive | inactive | inactive | inactive | inactive | inactive | inactive | inactive | inactive | – | – | – | – | –
6 | COc1c(C(O)CC(C)C)ccc2c1C(=O)OCc1cc(C)cc(O)c1O2 (stereo unspecified) | 0.403% | -22.7% | -2.04% | inactive | inactive | inactive | inactive | inactive | inactive | inactive | – | inactive | – | – | – | – | –
7 | Cc1cc2sc(NC(=O)Cc3ccccc3)nc2cc1Cl | -26.8% | 3.53% | 0.0198% | inactive | inactive | inactive | inactive | inactive | inactive | inactive | – | inactive | – | – | – | – | –
8 | O=c1cc(N2CCN(c3cccc(C(F)(F)F)c3)CC2)[nH]c(=O)n1C1CCCCC1 | -21.7% | – | -29.2% | inactive | inactive | inactive | inactive | inactive | inactive | inactive | inactive | inactive | – | – | – | – | –
9 | Nc1nc(OCc2cc(Br)cs2)c2[nH]cnc2n1 | -1.07% | – | 2.13% | inactive | inactive | inactive | inactive | inactive | inactive | inactive | inactive | inactive | – | – | – | – | –
10 | COc1cc2ncnc(Nc3cccc(I)c3)c2cc1OC | – | – | – | inactive | inactive | inactive | – | inactive | inactive | inactive | – | – | 4.61 µM (active) | 9.2 µM (active) | inactive | inactive | –
11 | NC(=O)c1ccccc1Nc1ccnc(Nc2cccc(O)c2)n1 | – | – | – | inactive | 12.6 µM (active) | – | 3.16 µM (active) | – | – | – | – | 8.91 µM (active) | 5.8 µM (active) | 8.2 µM (active) | – | – | 7.31 µM (active)
12 | COc1cc(C#N)ccc1S(=O)(=O)Nc1ccc2c(c1)cc(C)c(=O)n2C | -9.16% | -22.2% | -0.625% | inactive | inactive | inactive | inactive | inactive | inactive | inactive | – | inactive | – | – | – | – | –
13 | C=CC(C)(C)C12CC3C(=O)N4C(CC5(C(C)(C)C=C)c6ccccc6NC45)C(=O)N3C1Nc1ccccc12 (stereo unspecified) | – | 3.74% | 1.64% | inactive | inactive | inactive | inactive | inactive | – | inactive | – | inactive | 11.2 µM (active) | – | – | – | –
14 | NC(N)=N/N=C/c1ccccc1Cl | -18.8% | -14.8% | -25.1% | inactive | inactive | inactive | inactive | inactive | inactive | inactive | – | inactive | – | – | – | – | –
15 | CCCCOc1ccc(S(=O)(=O)n2c(C)nc3ccccc32)cc1 | 3.36% | -24.1% | -1.64% | inactive | inactive | inactive | inactive | inactive | inactive | inactive | – | – | – | – | – | – | –
16 | C=C1/C(=C/C=C2\CCC[C@]3(C)[C@@H]([C@@H](C)OCCC(O)(CC)CC)CC[C@@H]23)C[C@@H](O)C[C@@H]1O | -5.69% | -12.7% | -34.7% | inactive | inactive | inactive | inactive | – | – | inactive | – | inactive | – | – | – | – | –
